# Experimental data: the supplement of paper PMC9262897, “Low-cost anti-mycobacterial drug discovery using engineered E. coli” (Nature Communications, 2022)
# Where a name gives a salt, the structure may show the parent alone. ± gives the standard deviation of the averaged measurements.
# System: E. coli TESEC Mtb Alr
# Experiment: growth (OD600 after 10 h); higher = more growth (less inhibition)
# Conditions: arabinose 10000 nM; compound 0.1 mM; raw OD600 reference: median of DMSO wells 0.264, cell-free background 0.041
# Method: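 TESEC Mtb Alr E. coli, or the Alr+ wild-type control, in 384-well plates with Prestwick library compounds at 0.1 mM and 1% DMSO, across arabinose induction levels of 1E3 to 1E7 nM. Growth is read as OD600 after 10 h at 37 °C in triplicate biological replicates.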
row,SMILES,growth
1,O=C1OC(CN2CCOCC2)CN1/N=C/c1ccc([N+](=O)[O-])o1 (configuration not stated) [Furaltadone hydrochloride],0.0409 ± 0.0001
2,CN(C)CCCN1c2ccccc2CCc2ccccc21 [Imipramine hydrochloride],0.285 ± 0.013
3,CCOC(=O)O[C@]1(C(=O)OCCl)CC[C@H]2[C@@H]3CCC4=CC(=O)C=C[C@]4(C)[C@H]3[C@@H](O)C[C@@]21C [Loteprednol etabonate],0.15 ± 0.0072
4,CCCNC(C)C(=O)Nc1ccccc1C (configuration not stated) [Prilocaine hydrochloride],0.264 ± 0.0046
5,NS(=O)(=O)c1cc2c(cc1Cl)NCNS2(=O)=O [Hydrochlorothiazide],0.255 ± 0.006
6,Cc1cc2c(s1)Nc1ccccc1N=C2N1CCN(C)CC1 [Olanzapine],0.267 ± 0.0071
7,Nc1ccc(C(=O)O)c(O)c1 [4-aminosalicylic acid],0.277 ± 0.0057
8,CC(=O)Oc1ccc(C(c2ccc(OC(C)=O)cc2)c2ccccn2)cc1 [Bisacodyl],0.289 ± 0.016
9,"CN(Cc1cnc2nc(N)nc(N)c2n1)c1ccc(C(=O)N[C@@H](CCC(=O)O)C(=O)O)cc1 (racemic) [Amethopterin (R,S)]",0.224 ± 0.011
10,CC(C(=O)O)c1ccc(C(=O)c2ccccc2)s1 (configuration not stated) [Tiaprofenic acid],0.246 ± 0.0058
11,Nc1c2ccccc2nc2ccccc12 [Aminacrine],0.0408 ± 0.0025
12,CCCC(CCC)C(=O)O [Valproic acid],0.2722 ± 0.00032
13,Cc1[nH]cnc1CN1CCc2c(c3ccccc3n2C)C1=O [Alosetron hydrochloride],0.233 ± 0.014
14,CN(C)c1nc(N(C)C)nc(N(C)C)n1 [Altretamine],0.254 ± 0.0079
15,Cc1nnc(NS(=O)(=O)c2ccc(N)cc2)s1 [Sulfamethizole],0.236 ± 0.004
16,CCC1=C(C)CN(C(=O)NCCc2ccc(S(=O)(=O)NC(=O)N[C@H]3CC[C@H](C)CC3)cc2)C1=O [Glimepiride],0.239 ± 0.0027
17,CC1CC(OC(=O)c2ccccc2O)CC(C)(C)C1 (configuration not stated) [Homosalate],0.263 ± 0.019
18,CCCN(CCC)C(=O)C(CCC(=O)O)NC(=O)c1ccccc1 (configuration not stated) [Proglumide],0.29 ± 0.017
19,NCCc1ccc(O)c(O)c1 [Dopamine hydrochloride],0.274 ± 0.0041

row,SMILES,growth
1,OCCN1CCN(CCCN2c3ccccc3Sc3ccc(Cl)cc32)CC1 [Perphenazine],0.0422 ± 0.00061
2,CCN(CC)CCOC(=O)C1(C2CCCCC2)CCCCC1 [Dicyclomine hydrochloride],0.195 ± 0.0043
3,Cc1cc(-c2ccccc2)nnc1NCCN1CCOCC1 [Minaprine dihydrochloride],0.25 ± 0.0072
4,CCC1(C)CC(=O)NC1=O (configuration not stated) [Ethosuximide],0.267 ± 0.0062
5,COc1nc(C)nc(Cl)c1NC1=NCCN1 [Moxonidine],0.262 ± 0.0065
6,COC(=O)Nc1nc2cc(C(=O)c3cccs3)ccc2[nH]1 [Nocodazole],0.269 ± 0.0045
7,CCN(CC)C(=O)/C(C#N)=C/c1cc(O)c(O)c([N+](=O)[O-])c1 [Entacapone],0.0571 ± 0.00062
8,CCN(CC)CCOC(=O)C(c1ccccc1)C1CCCCC1 (configuration not stated) [Drofenine hydrochloride],0.218 ± 0.0035
9,Cc1c(Cl)cccc1Nc1ncccc1C(=O)O [Clonixin Lysinate],0.155 ± 0.0017
10,Cn1cnc2c1c(=O)[nH]c(=O)n2C [Theobromine],0.289 ± 0.015
11,COc1cc(N)c(Cl)cc1C(=O)NC1CCN(Cc2ccccc2)CC1 [Clebopride maleate],0.24 ± 0.005
12,CCN1CCN(c2cc3c(cc2F)c(=O)c(C(=O)O)cn3C2CC2)CC1 [Enrofloxacin],0.0393 ± 0.00035
13,Nc1ccn([C@H]2CC[C@@H](CO)O2)c(=O)n1 [Zalcitabine],0.279 ± 0.014
14,COCCOC(=O)C1=C(C)NC(C)=C(C(=O)OC(C)C)C1c1cccc([N+](=O)[O-])c1 (configuration not stated) [Nimodipine],0.0601 ± 0.0043
15,C[C@H]1O[C@@H](O[C@H]2[C@@H](O)C[C@H](O[C@H]3[C@@H](O)C[C@H](O[C@H]4CC[C@@]5(C)[C@H](CC[C@@H]6[C@@H]5C[C@@H](O)[C@]5(C)[C@@H](C7=CC(=O)OC7)CC[C@]65O)C4)O[C@@H]3C)O[C@@H]2C)C[C@H](O)[C@@H]1O [Digoxin],0.275 ± 0.0083
16,COc1cccc2c1C(=O)c1c(O)c3c(c(O)c1C2=O)C[C@@](O)(C(C)=O)C[C@@H]3O[C@H]1C[C@H](N)[C@H](O)[C@H](C)O1 [Daunorubicin hydrochloride],0.04263 ± 5.8e-05
17,O=C(CCNNC(=O)c1ccncc1)NCc1ccccc1 [Nialamide],0.276 ± 0.0091
18,CC(=O)S[C@@H]1CC2=CC(=O)CC[C@]2(C)[C@H]2CC[C@@]3(C)[C@@H](CC[C@@]34CCC(=O)O4)[C@H]12 [Spironolactone],0.0753 ± 0.0019
